Rows were chosen to be rich in hits. Some 4.8% of all compounds tested hit in one or more screens of this group.
tim23-1 inh = growth inhibitors of tim23-1 mutant yeast, primary screen, luminescence, uHTS | AID 463212, 2010 | inhibition, % at 20 µM | hit rate 1.3% among 330,000 | S. cerevisiae tim23-1 growth, BacTiter-Glo luminescence, 24 h;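 active = growth inhibition of the mutant yeast at or above 50%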;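 also: temperature-sensitive mutant grown at 25 °C; plate controls were DMSO-treated mutant yeast for no effect and medium wells lacking yeast for full effect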
PfHsp90 yeast 2 = growth inhibition of PfHsp90-expressing yeast, primary screen, antimalarial PfHsp90 inhibitor project, S. cerevisiae, BacTiter-Glo luminescence, single point, set 2 | BacTiter-Glo ATP, 48 h; yeast lacking PDR1 and PDR3 efflux regulators | inhibition, % at 9.4 µM | hit rate 0.32% among 310,000 | AID 504621, 2011;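 active = every replicate shows inhibition above about 80%, whatever the replicate mean, limit read from the data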;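 also: 0% = DMSO neutral controls and 100% = 20 µM radicicol positive controls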
SKKanGAS inh = S. pyogenes SKKanGAS growth inhibitors in kanamycin, primary screen, streptokinase expression inhibitor project, SKKanGAS strain, BacTiter-Glo luminescence | AID 1662, 2009 | 6 h | inhibition, % at 7.5 µM | hit rate 1.3% among 300,000;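 active = mean replicate score, as percent of positive control median, at least 50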;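 also: strain carries kanamycin resistance gene driven by streptokinase promoter and grows in 40 µg/ml kanamycin; loss of luminescence reflects streptokinase promoter inhibition or plain growth inhibition; 0% = median of DMSO wells and 100% = positive control at its reference dose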
TIM10 inh = growth inhibitors of isogenic TIM10 control yeast, primary screen, counter-screen for tim10-1 yeast inhibitor project, luminescence, uHTS; AID 463195, 2010; S. cerevisiae TIM10 strain growth, BacTiter-Glo luminescence, 24 h; hit rate 1.4% among 330,000; inhibition, % at 10 µM;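 active = inhibition of 40% or more at the single tested concentration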;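 also: wild-type TIM10 isogenic control strain grown at permissive 25 °C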
tim10-1 inh = growth inhibitors of tim10-1 mutant yeast, primary screen, luminescence, uHTS; inhibition, % at 20 µM; hit rate 2.2% among 330,000; S. cerevisiae tim10-1 ts strain growth, BacTiter-Glo, 24 h; AID 463190, 2010;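 active = inhibition of at least 40%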;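 also: mutant grown at 25 °C; 0% = DMSO wells with yeast and 100% = wells holding no yeast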
NALP1 yeast inh = NALP1 inflammasome inhibitors in reconstituted yeast, colorimetric, S. cerevisiae, triplicate retest | S. cerevisiae NALP1/ASC/caspase-1 growth, X-gal OD620, 72 h | inhibition, % at 10 µM | AID 2071, 2009 | hit rate 0.61% among 280,000; in the data active = inhibition mostly above about 24%, no sharp cut-off; inactive = mostly below about 32%
tim10-1 conf = growth inhibitors of tim10-1 mutant yeast, confirmation, single concentration, luminescence, S. cerevisiae. shares compounds with tim10-1 inh. S. cerevisiae tim10-1 ts strain growth, BacTiter-Glo, 24 h. hit rate 56% among 7,400. inhibition, % at 20 µM;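 active = inhibition of yeast growth at or above a set limit in either of two repeat tests at 20 µM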;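 also: tim10-1 mutant grown at permissive 25 °C to find synthetic lethal compounds; 0% = DMSO yeast wells and 100% = medium wells without yeast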
The depositor's hits bear a star; / = not tested or not shown.

SMILES | tim23-1 inh | PfHsp90 yeast 2 | SKKanGAS inh | TIM10 inh | tim10-1 inh | NALP1 yeast inh | tim10-1 conf
Cc1cc(/C(N)=N/OC(=O)c2ccccc2Cl)no1 | 13.1 | 5.8 | -5.5 | -21.0 | 9.7 | 17.4 | /
COc1ccc(S(=O)(=O)c2c(O)c3ccc(C(=O)Nc4ccccc4F)cc3[nH]c2=O)cc1 | -7.2 | 3.6 | -3.1 | -3.8 | -5.3 | 12.8 | /
Nc1nc2c(ccc3ccccc32)s1 | 32.6 | 50.5 | -4.7 | 23.3 | 9.7 | / | /
Cc1ccc(S(=O)(=O)c2nc(S(C)(=O)=O)sc2N2CCCCCC2)cc1 | 35.3 | 10.2 | -5.9 | 15.2 | 26.6 | 19.7 | /
Cc1ccnc(NC(=O)/C=C/c2ccccc2[N+](=O)[O-])c1 | 15.9 | / | -8.4 | 29.5 | 22.9 | -23.7 | /
Cc1cc2c(cc1S(=O)(=O)NCc1ccccc1)n(C)c(=O)c(=O)n2C | -1.7 | -17.3 | -0.9 | -1.6 | -15.5 | 21.7 | /
S=C(Nc1ccc(Br)cc1)Nc1ccc2c(c1)OCCO2 | 33.9 | 4.5 | -2.2 | 14.6 | 44.9* | -9.6 | 3.4
Cc1cccc(CNC(=O)c2ccc(NC(=O)C3=CSCCO3)cc2)c1 | 43.1 | -9.9 | 1.0 | 16.0 | 50.1* | 4.5 | 21.0
COc1ccc(-n2nnnc2-c2cccc(OC)c2)cc1 | 1.4 | -4.4 | 0.1 | -6.6 | 44.0* | 37.4 | 13.1
Cc1ccc2c(c1)c1c(n2C)C(C(N)=O)CCC1 (stereo not given) | 14.5 | / | -14.2 | -12.7 | 3.7 | 29.5 | /
CC(=O)Nc1ccc(OS(=O)(=O)c2c(C)cc(C)cc2C)cc1 | 41.5 | -21.1 | -15.7 | 33.1 | 46.4* | -4.7 | 31.1*
O=S(=O)(NCc1ccco1)c1ccc2c(c1)Cc1ccccc1-2 | 25.8 | / | -8.4 | 34.4 | 45.1* | / | 34.8*
CCCn1nnc(NC(=O)c2cccc(OCc3ccccc3)c2)n1 | 31.6 | -17.6 | -7.0 | 29.0 | 43.8* | -7.2 | 36.0*
CCCCCC(=O)NNC(=S)NC(=O)c1ccccc1[N+](=O)[O-] | 7.1 | / | 0.2 | 18.3 | 43.0* | 6.2 | 26.4
CC1CCCCN1S(=O)(=O)c1ccc(C(=O)Nc2nnc(C3=COCCO3)o2)cc1 (stereo not given) | -9.4 | -25.8 | 16.3 | -3.6 | -6.8 | 5.0 | /
C/C(=N\Nc1ccc(Cl)c(Cl)c1)c1ccc(-n2ccnc2)cc1 | 12.3 | -21.5 | 81.3* | 35.3 | 46.1* | 28.7 | 19.0
CC1CCCC(C)N1CCCNC(=O)c1ccc2nc(N3CCCCC3)sc2c1 (stereo not given) | 1.6 | 11.9 | 2.5 | 2.7 | 4.0 | 31.4 | /
Cc1ccc(CC(=O)Nc2cccc(C)n2)cc1 | 11.8 | 27.0 | -5.3 | 1.6 | 18.6 | -7.8 | /
O=C(CSc1nnnn1-c1ccccc1)N1CCCc2ccccc21 | 32.3 | -17.6 | 20.7 | 22.0 | 43.4* | -1.6 | 17.4
O=[N+]([O-])c1cccc(-c2nc(-c3ccccc3)c(-c3cccs3)[nH]2)c1 | 10.0 | -20.1 | -6.5 | 14.5 | 16.6 | 4.4 | /
CCCOc1cc(N)ccc1C(=O)OCCN(CC)CC | -9.5 | -7.3 | / | 0.7 | -10.7 | / | /
NC(=O)CN1C(=O)C(O)(CC(=O)/C=C\c2ccc3c(c2)OCO3)c2ccccc21 (stereo not given) | -3.0 | 6.9 | -8.2 | -3.0 | 5.9 | 8.1 | /
Cc1c(C(=O)Nc2ccc3c(c2)OCCO3)sc2ncnc(N3CCCCC3C)c12 (stereo not given) | 46.3 | -42.5 | -16.8 | 5.0 | 46.3* | -4.6 | 19.6
COc1ccc(N(CC(=O)NCc2ccco2)S(=O)(=O)c2c(C)nn(C)c2C)cc1 | 10.8 | -29.6 | -2.5 | -2.2 | 16.3 | 6.1 | /
O=C(O)CNC(=O)c1ccccc1NC(=O)c1ccco1 | 6.6 | / | / | 0.1 | 12.1 | 7.8 | /
CCOC(=O)[C@@H]1[C@H]2COc3cc(OC)ccc3[C@@H]2N2C(=O)N(c3cccc(F)c3)C(=O)[C@]12C | 40.9 | / | 1.8 | 11.9 | 34.2 | 5.4 | /

Compound activity (PubChem BioAssay)
